From PubChem
In the library only some 2.2% were active in any assay of this set; here they are far more common.
JMJD2C inh = human JMJD2C demethylase inhibition | GST-JMJD2C(1-420) H3K9me3 demethylation, DELFIA europium | Q9H3R0 | inhibition, % at 2.35 µM | AID 2099 | 330,000 compounds, 0.069% hits;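 active means more than half of a compound's replicate wells show inhibition beyond 50%, single wells judged on their own value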;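 further: signal counts dimethyl H3K9 product captured on neutravidin plate; 0% = median of DMSO wells and 100% = 0.3 times that DMSO median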
m5-HT2A agonist = agonists of mouse serotonin 5-HT2A receptor (HTR2A); P35363; CHO-K1 mHTR2A beta-arrestin complementation, luminescence; percent of 30 µM serotonin response; activation, % at 7.6 µM; 360,000 compounds, 0.66% hits; AID 624169;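 active means activation above a run cutoff, the mean activation of all tested compounds plus 3 SD, cut at about 14% in these data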;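 further: 0% = plate median of compound wells and 100% = 30 µM serotonin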
Target sequence (P35363 whole entry, looked up): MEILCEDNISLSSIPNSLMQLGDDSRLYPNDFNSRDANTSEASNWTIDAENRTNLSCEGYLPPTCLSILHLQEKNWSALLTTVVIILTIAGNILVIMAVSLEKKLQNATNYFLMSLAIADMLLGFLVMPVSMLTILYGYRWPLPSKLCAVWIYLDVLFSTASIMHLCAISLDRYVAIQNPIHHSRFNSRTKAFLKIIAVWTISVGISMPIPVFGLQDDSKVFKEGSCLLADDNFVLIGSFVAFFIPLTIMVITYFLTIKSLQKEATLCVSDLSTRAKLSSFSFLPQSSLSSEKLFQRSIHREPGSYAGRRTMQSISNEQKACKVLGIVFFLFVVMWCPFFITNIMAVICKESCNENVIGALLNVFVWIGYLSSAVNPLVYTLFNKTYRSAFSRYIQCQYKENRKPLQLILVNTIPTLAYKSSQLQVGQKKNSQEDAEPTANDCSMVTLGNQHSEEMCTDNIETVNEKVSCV
VLA-4 inh = inhibition in a human VLA-4 binding assay | P13612 | VLA-4 expressing cells, ligand binding flow cytometry | inhibition, % (about 7 µM as worked out from the volumes in the protocol) | 330,000 compounds, 0.2% hits | AID 2557; in the data active means inhibition above about 50%
V-ATPase pHluor = yeast V-ATPase proton transport regulation by pHLuorin | response, % at 10 µM | S. cerevisiae, pHLuorin cytosolic pH fluorescence | 350,000 compounds, 0.37% hits; in the data active means response mostly above about 7.3%, no sharp cut-off; inactive means mostly below about 5.4%; further: actives read high
Exocytosis inh = blocks lytic granule exocytosis. TALL-104 LAMP-1 surface exposure, flow cytometry; cells stimulated with thapsigargin and PMA. inhibition, % at 10 µM. 360,000 compounds, 0.66% hits;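 active means inhibition above about 55%, limit read from the data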
MEX-5 binding = C. elegans MEX-5 TCR-2 RNA binding activity; Q9XUB2; MEX-5/FITC-TCR2 RNA binding, fluorescence polarization; active compounds read low; activity score (negative = inhibition of binding), % at 10 µM; 300,000 compounds, 0.38% hits;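 active means inhibition past about -25% in most replicates, and total fluorescence under double the plate's negative control median, limit read from the data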;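 further: 0% = DMSO and -100% = 5 µM competing unlabeled TCR2 RNA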
* = called active by the depositor; i = inactive; · = no result shown; ! = not active in a repeat.

SMILES	JMJD2C inh	m5-HT2A agonist	VLA-4 inh	V-ATPase pHluor	Exocytosis inh	MEX-5 binding
COc1ccc(CN(C)C(=O)C(CCSC)NS(=O)(=O)c2ccc3c(c2)OCCO3)c(OC)c1OC (centres undefined)	·	7.2	·	-0.4	6.3	·
Cc1cc(NC(=O)CSc2nnc(-c3ccccc3Cl)o2)no1	-10.8	6.6	1.6	-3.0	18.6	-0.5
Cc1ccc(-n2c(C)cc(/C=N/NC(N)=S)c2C)cc1	9.2	3.6	11.4	4.6	-1.5	4.5
COC(=O)c1ccccc1N/C=C1\CCc2c(c(C)nn2-c2ccccn2)C1=O	9.5	10.4	-15.6	-1.8	64.7*	-1.8
COc1ccccc1OCCSc1nc2ccccc2n1CC(N)=O	-8.5	-0.4	6.5	0.8	-3.2	-2.2
Cc1ccsc1C(=O)N1CCCCCC1(C)C(=O)NCC(C)C (centres undefined)	·	3.5	·	·	-1.6	·
C/C(CCc1ccccc1)=N\NC(=S)NCCc1ccccc1	-5.8	-1.2	7.9	-5.0	90.8*	-0.7
NC(=O)c1ccsc1N	-1.5	·	-15.7	·	·	-34.7*
CCN(CC)C(=S)SSC(=S)N(CC)CC	0.3	1.0	10.7	2.8	64.2*	4.3
Cc1ccc(-n2cnc(N)c2C(=O)c2cccc([N+](=O)[O-])c2)cc1	0.6	-2.0	-1.2	0.7	1.6	1.9
CCc1c(C)nc2ncnn2c1NC1CCCc2ccccc21 (centres undefined)	-0.3	2.0	6.6	13.3*	-1.0	4.0
CCN(CC)c1ccc(-c2nnc(SCC(=O)Nc3ccccc3C#N)n2-c2ccccc2)cc1	10.7	0.3	0.2	3.4	87.8*	-2.2
CN(C)c1ccc(-c2ccnc3c2CC(C)(C(=O)NCCc2ccccc2)O3)cc1 (centres undefined)	·	0.2	·	·	1.7	·
CC1(C)CC[C@]2(C(=O)O)CC[C@]3(C)C(=CCC4[C@@]5(C)CC[C@H](O)C(C)(C)C5CC[C@]43C)C2C1 (some centres undefined)	5.0	5.4	9.2	-3.4	55.7*	0.9
CN(c1ccccc1)c1nc(N)c([N+](=O)[O-])c(Nc2ccccc2F)n1	0.6	-0.8	-1.2	2.0	75.6*	1.5
COc1ccc(N2CCN(c3ccc(S(=O)(=O)N(C(C)C)C(C)C)cn3)CC2)cc1	3.9	-0.6	-3.8	1.1	-0.2	-1.8
O=C(COC(=O)c1cccc(Cl)c1)NCCN1C(=O)CSC1=O	-1.0	1.3	13.2	15.6*	-6.2	1.9
CCOP(=O)(NC12CC3CC(CC(C3)C1)C2)NC12CC3CC(CC(C3)C1)C2	2.8	-1.3	17.0	0.1	18.1	2.2
CN1CCN(C(=O)c2cc3nc(-c4ccc(Cl)cc4)cc(C(F)(F)F)n3n2)CC1	1.2	-4.1	-10.5	0.8	2.3	0.3
O=C(CSc1nnc(CNC(=O)c2cccs2)o1)c1ccccc1	96.6*	3.0	6.3	4.9	-6.5	2.3
COc1ccc(CNc2ccc(Cl)cc2)cc1Cn1ccnc1	-23.4	-3.2	7.6	-3.4	45.1	-4.7
Cc1c(-c2ccccc2)oc2c(C(=O)N3CCN(c4ccc([N+](=O)[O-])cc4)CC3)cccc2c1=O	-11.3	1.0	3.5	-0.5	90.4*	0.4
Cc1ccc(-c2nnc(Nc3ccc(CC(N)=O)cc3)c3ccccc23)cc1S(N)(=O)=O	-12.3	-3.6	0.2	-0.1	9.6	-31.6*
Cc1cccc(/C=N/NC(=O)c2ccccc2OCc2cccc(Br)c2)n1	-1.9	-4.1	-8.4	1.3	74.5*	-2.0
C=CCNC(=S)NN=C1CCCCCCC1	-11.7	3.8	15.5	5.4	2.8	-1.6
SMILES	JMJD2C inh	m5-HT2A agonist	VLA-4 inh	V-ATPase pHluor	Exocytosis inh	MEX-5 binding
S=C(NCc1ccccc1)C(=S)NCc1ccccc1	·	-6.2	·	-0.7	97.4*	·
CC(Oc1cccc2ccccc12)C(=O)N/N=C/c1cccnc1 (centres undefined)	-16.1	2.7	-0.3	-6.0	0.8	2.9
COc1ccc(/C=C/C(=O)NCc2cccnc2)cc1	-3.3	-0.9	21.5	0.5	-1.9	0.2
N=C1S/C(=C\c2ccc(-c3cccc(Cl)c3)o2)C(=O)N1c1nccs1	2.5	0.5	20.2	4.7	73.4*	0.4
COc1ccccc1C(=O)Nc1nc2cc3c(cc2s1)OCO3	0.1	1.8	-2.4	5.4	0.4	-2.6
COc1ccccc1C(=O)Nc1nc2cc3c(cc2s1)OCCO3	4.1	22.8*	5.5	-1.9	-1.7	0.6
CC1=NN(C(N)=S)C(=O)C1N=Nc1ccc(S(N)(=O)=O)cc1 (centres undefined)	3.4	-0.6	8.6	-1.5	-6.1	-68.7*
Oc1ccc(C2C[C@H]3CC[C@@H]2C3)cc1O (some centres undefined)	-0.6	-1.6	3.7	-2.7	1.8	-65.1*
Cc1ccccc1/C=N/Nc1ccnc2cc(Cl)ccc12	0.2	-0.8	14.2	3.2	76.2*	-2.0
Cc1nn(C)c(N)c1C(O)(c1nccn1C)C(F)(F)F (centres undefined)	80.6*	5.8	-8.5	0.0	0.4	-0.3
CC1=CN2CC(O)CN=C2C=C1 (centres undefined)	-1.9	3.3	8.6	5.3	-1.0	0.4
CCc1nc2c(OC)cccn2c1N(C)C(=O)c1ccccc1F	·	1.7	·	·	-3.6	·
C=CCC[C@H](Cc1ccc(F)cc1)C(=O)OC[C@@H](C)NC(=O)[C@@H](CC=C)CC(=O)N[C@H](CO)Cc1ccccc1	·	-2.2	15.6	1.0	-8.8	·
COc1ccc(CNC(=O)C(c2ccc(C)o2)N(C(=O)c2snc(C(N)=O)c2N)c2ccccc2OC)cc1 (centres undefined)	0.1	2.4	9.9	-5.4	72.6*	-0.8
O=C(CC1CCCC1)N1CCN(S(=O)(=O)c2ccccc2)CC1	0.4	-0.7	-1.6	667.7*	-2.9	·
COc1ccc(CNS(=O)(=O)CCNCCc2ccccc2)cc1	·	-1.9	·	0.1	-2.1	·
CCc1ccc(C(=O)NNC(=O)c2ccc(=O)n(C)n2)cc1	-5.1	-4.8	3.3	3.9	-0.8	-30.5*
Cc1cccc(CS(=O)(=O)c2ncc(Cl)c(C(=O)NCc3ccc4c(c3)OCO4)n2)c1	-29.0	-9.7	19.2	-5.0	63.5*	-2.2
COc1ccc(-c2csc(NC(=O)c3cccc(N4C(=O)CCC4=O)c3)n2)cc1C	2.2	-2.6	12.3	0.5	24.4	0.9
Cc1ccn2c(=O)nc(SCC(=O)Nc3cc(C)on3)nc2c1	-4.8	7.8	-0.4	-0.5	-5.9	-25.5*
COC(=O)[C@@H](Cc1ccccc1)NC(=O)Cn1cc(C)c(=O)[nH]c1=O	·	-0.4	·	1.1	11.9	·
